In all, about 320,000 compounds went through this assay and about 2,100 (0.66%) were called active. Another 53% or so got no clear call; they are omitted. The call rests on the fitted dose curve; in most records, active means well fitted inhibition curve with a large enough effect in the signal ratio, with a control signal flat (not every such curve was filed as active); inconclusive means small, poorly fitted or top-dose-only effect, or effect the other way, or a change in a side signal; inactive means flat fitted curve, though single readings scatter; the % refers to the signal ratio. This excerpt belongs to a sample that is enriched for actives.
Potency means the concentration at half of the fitted maximal effect.

The assay is described as follows: qHTS Assay for Lipid Storage Modulators in Drosophila S3 Cells.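 On cell number change: cells counted by Cell Tracker Red CMTPX staining in the red channel.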 On lipid storage change, negative = inhibition: on the % scale 0 is the no-effect control and ±100 the full control effect. As to conditions: BODIPY lipid droplet fluorescence, 18-24 h, cells fed with added oleic acid; cell number change: measured here: cell count max response; series mostly up to 46.1 µM. In short, it runs like this: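 Drosophila S3 cells loaded with oleic acid (400 uM, as added) and compounds at several concentrations; lipid droplets imaged by 488-nm laser-scanning cytometry, 500–530 nm intensity and object ratio to cell channel. Percent activity normalized to 20 uM Triacsin C.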
For the compound `O=C(Nc1ccc2ccccc2c1)c1ccc(Cl)cc1Cl`, the Potency entry was “inactive” and the cell number change stood at -1.02%.
The like results for `O=C(Nc1nc2ccccc2s1)C1CC(=O)N(c2ccc(Br)cc2)C1` (stereo not drawn) were, in that order, “inactive” and 1.03%.
The like results for `Cc1ccc(-c2nc(CS(=O)CC(=O)NCCCc3ccccc3)c(C)o2)cc1` (stereo not drawn) were, in that order, “inactive” and 13.7%.
With `O=C(CSc1ncnc2ccccc12)Nc1cccc(S(=O)(=O)N2CCOCC2)c1`, the Potency result was “inactive”.
The same measure, in the same setting: the value for `CC(=O)NC(C)C(=O)OCc1ccc(Cl)cc1Cl` (stereo not drawn) was “inactive”.
On to `Cc1cccc(NC(=O)NNC(=O)c2ccc(C)c([N+](=O)[O-])c2)c1`, for which the Potency result was “inactive” and the cell number change is 11.9%.
The like results for `CC(Oc1ccccc1)c1nnc(SCC(=O)NC2CC2)n1C` (stereo not drawn) were, in that order, “inactive” and 17.8%.
The like results for `CCC(C)NC(=O)C1c2ccccc2C(=O)N1Cc1cc(OC)ccc1OC` (stereo not drawn) were, in that order, “inactive” and 8.31%.
For `c1ccc(C2CCC(N3CCC(N4CCCCC4)CC3)CC2)cc1` (stereo not drawn), the Potency result was “inactive” and the cell number change is -17%.
The like results for `CC1(C)N=C(/C=N/O)CN1O` were, in that order, 6.51 µM (active) and 1.43%.
The like results for `Cc1cc(C(=O)N/N=C/c2cccn2C)no1` were, in that order, “inactive” and 6.61%.
On to `CCOC(=O)Cn1nc(C)c(NC(=O)CCc2ccccc2)c1C`, for which the Potency entry was “inactive” and the cell number change is 12.6%.
Take `N#CC1=C(Nc2ccccc2)SC=C(c2ccc(Cl)c(Cl)c2)N=C1N1CCOCC1`: the Potency entry is “inactive” and the cell number change was -15.3%.
As to `CC(Sc1ccccc1)C(=O)N1CCN(S(=O)(=O)c2ccccc2)CC1` (stereo not drawn), the Potency is 0.0103 µM (active) and the cell number change was determined as 22.7%.
The like results for `CC1Cc2cc(S(=O)(=O)NCc3ccccc3)ccc2N1C(=O)C1CC1` (stereo not drawn) were, in that order, “inactive” and -26.2%.
The like results for `O=C(NCC(=O)N1CCN(c2ccccc2)CC1)c1ccco1` were, in that order, “inactive” and 1.29%.
The like results for `O=C(NCc1ccccc1Cl)c1cccc(C(F)(F)F)c1` were, in that order, “inactive” and -20.2%.
Consider `COc1ccc(NC2CCCN(C(=O)CSc3ccccc3)C2)cc1` (stereo not drawn), for which the Potency result is “inactive” and the cell number change turned out to be 3.54%.
As to `Cn1nnnc1SCC(=O)Nc1ccccn1`, the Potency was 5.8 µM (active) and the cell number change was -3.74%.
The like results for `O=C(NCCCN1CCOCC1)C1(c2ccccc2)CCCC1` were, in that order, “inactive” and -15.4%.
The like results for `O=C(Nc1ccccc1N1CCCCC1)c1ccc(Cl)cc1` were, in that order, “inactive” and 12%.
The like results for `Cc1nc2c(sc3nc(N4CCOCC4)c4c(c32)CC(C)(C)OC4)c(-c2ccc(Cl)cc2)c1C(=O)O` were, in that order, 16.4 µM (active) and -7.08%.
As for `CCCOc1ccc(N2C(=O)CC(NCc3cccs3)C2=O)cc1` (stereo not drawn), the Potency entry is “inactive” and the cell number change worked out at 15.4%.
The like results for `CCOc1ccc(C(C(=O)NCC2CCCO2)N(Cc2cccs2)C(=O)c2snc(C(N)=O)c2N)cc1` (stereo not drawn) were, in that order, 1.64 µM (active) and 15%.
The like results for `O=C1CC(N2CCN(c3ccc(F)cc3)CC2)C(=O)N1c1ccc(F)cc1` (stereo not drawn) were, in that order, “inactive” and -10.9%.
For the compound `COc1ccc(F)cc1S(=O)(=O)Nc1cccc(C(=O)O)c1`, the Potency result is “inactive”.
Turning to `O=C(Nc1cc(Cl)cc(Cl)c1)C1CCCC1`, the Potency was 20.6 µM (active) and the cell number change worked out at -3.7%.
As to `CS(=O)(=O)Nc1ccc(C(=O)NC2CCCC2)cc1`, the Potency was 2.91 µM (active) and the cell number change was -0.712%.
As to `O=C1OC(C(=O)Nc2nccs2)Cc2ccccc21` (stereo not drawn), the Potency result was “inactive”.
Consider `Cc1cc(C)cc(OCCCCn2cncn2)c1`, for which the Potency entry is “inactive” and the cell number change is 7.77%.
The like results for `COc1ccc(C(=O)Nc2ccc(NC(C)=O)cc2)cc1S(=O)(=O)N1CCCCC1C` (stereo not drawn) were, in that order, “inactive” and -5.58%.
The like results for `Cc1cc(Cl)c2oc(C(=O)N3CCN(C4CCS(=O)(=O)C4)CC3)c(C)c2c1` (stereo not drawn) were, in that order, “inactive” and 16.7%.
The like results for `Cc1ccccc1NC(=O)/C=C/c1ccc([N+](=O)[O-])s1` were, in that order, 9.2 µM (active) and -29.7%.
For `Cc1cccc(NC(=O)NCC(c2ccc(F)cc2)N2CCN(C)CC2)c1` (stereo not drawn), the Potency result was “inactive”.
On to `CC1(C)CC(=O)C2=C(C1)OC(N)=C(C#N)C2c1ccsc1` (stereo not drawn), for which the Potency result is “inactive”.
Still for that read-out and setting: the result for `COc1ccc(-c2nc(CN3CCC(C(=O)NCC4CCCO4)CC3)c(C)o2)cc1OC` (stereo not drawn) reads “inactive”.
As for `Cc1ccc(S(=O)(=O)N2CCCCC2)cc1NC(=O)COC(=O)Cc1c(F)cccc1Cl`, the Potency result is “inactive” and the cell number change was 10%.
On to `C=CCOc1ccc(C(=O)Nc2ccccc2C(=O)NCc2cccnc2)cc1`, for which the Potency is 3.26 µM (active) and the cell number change came out at 18.4%.
The like results for `CN(C)CCOc1ccccc1-c1ccccc1` were, in that order, 23.1 µM (active) and -29.9%.
Turning to `CCOc1ccc(S(=O)(=O)N2CCCC(C(=O)NCc3ccncc3)C2)cc1C` (stereo not drawn), the Potency entry was “inactive” and the cell number change stood at 9.24%.
The like results for `CC1CCN(C(=O)C2CCN(c3ncnc4c3nc3n4CCCCC3)CC2)CC1` were, in that order, 3.66 µM (active) and -15%.
The like results for `CN(C)CCN(C(=O)c1ccc(C(=O)c2ccccc2)cc1)c1nc2cc3c(cc2s1)OCO3` were, in that order, “inactive” and 29%.
The like results for `CCOC(=O)c1c(C)[nH]c(C=C2C(=O)CCCC2=O)c1O` were, in that order, “inactive” and -4.56%.
Turning to `COc1cc(/C=C2\SC(=S)N(CCC(=O)Nc3ccccc3)C2=O)cc(OC)c1OC`, the cell number change worked out at 15% and the lipid storage change, negative = inhibition is -5.12% [at 9.22 µM] (inactive).
For the compound `COc1ccc(N(CC(=O)Nc2ccc(OC)cc2OC)S(=O)(=O)c2ccccc2)cc1`, the Potency result was “inactive” and the cell number change was found to be -4.04%.
The like results for `CC(C)c1ccc(NC(=O)C2C3C=CC4(O3)C2C(=O)N(CCCN2CCCCC2)C4C(=O)NC2CCCCC2)cc1` (stereo not drawn) were, in that order, “inactive” and 2.7%.
Turning to `C=CCNC(=O)/C(=C\c1ccc([N+](=O)[O-])cc1)NC(C)=O`, the Potency result was “inactive”.
Regarding `CCC(C)Sc1ccc(-c2nc3ccc(C)cn3c2NC2CCCCC2)cc1` (stereo not drawn), the Potency entry is “inactive” and the cell number change is -1.01%.
The like results for `O=[N+]([O-])c1cc(C(F)(F)F)ccc1N1CCC(O)CC1` were, in that order, “inactive” and 9.29%.
With `CN(C)CCNc1oc(-c2cccc(Cl)c2)nc1C#N`, the Potency entry was “inactive”.
Regarding `O=C(NCC(c1ccccc1)N1CCCC1)C1CCN(C(=O)Nc2ccccc2)CC1` (stereo not drawn), the Potency result was “inactive” and the cell number change was -22%.

The values above are taken from PubChem BioAssay AID2685 (National Center for Advancing Translational Sciences (NCATS), 2010).
